Screening results (PubChem)
The full list was thinned out, with hits kept by preference.
HT1080 IDH1KD tx = toxicity to HT-1080 IDH1 knockdown cells (counter line); HT-1080 IDH1 knockdown viability, ATP luminescence, 48 h; AID 686971; Potency, µM (top dose mostly 46.1 µM), actives largely listed as cytotoxic; 360,000 tested, 2% active
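Luminescent ATP read-out (CellTiter-Glo, 10 min at room temperature) after 48 h compound exposure at 37 °C gave viability of IDH1-knockdown HT-1080 cells. Activity was normalised to DMSO and cell-free wells, then fitted as concentration-response curves.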
IL1B secr inh = inflammasome signaling inhibition, IL-1 beta readout. THP-1 LPS/ATP IL-1B secretion, AlphaLISA, 16 h; stronger effect = lower value. activity change, % at 57.5 µM. 360,000 tested, 4.7% active. AID 743279; in the data active = activity change below about -50%; inconclusive = mostly about -30% to -49%
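THP-1 cells pretreated 1 hr with compounds (up to 57.5 uM final), then stimulated with LPS (250 ng/mL final) plus ATP (1.25 mM final); secreted IL-1B measured by AlphaLISA after 16 hr, decreased signal indicating inhibition.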
ALOX12 inh = inhibitors of human 12S-lipoxygenase ALOX12; P18054; purified 12hLO, xylenol orange hydroperoxide absorbance; Potency, µM (top dose mostly 108 µM), usual class: inhibitors; 580,000 tested, 1.1% active
Target sequence (P18054 whole entry, looked up): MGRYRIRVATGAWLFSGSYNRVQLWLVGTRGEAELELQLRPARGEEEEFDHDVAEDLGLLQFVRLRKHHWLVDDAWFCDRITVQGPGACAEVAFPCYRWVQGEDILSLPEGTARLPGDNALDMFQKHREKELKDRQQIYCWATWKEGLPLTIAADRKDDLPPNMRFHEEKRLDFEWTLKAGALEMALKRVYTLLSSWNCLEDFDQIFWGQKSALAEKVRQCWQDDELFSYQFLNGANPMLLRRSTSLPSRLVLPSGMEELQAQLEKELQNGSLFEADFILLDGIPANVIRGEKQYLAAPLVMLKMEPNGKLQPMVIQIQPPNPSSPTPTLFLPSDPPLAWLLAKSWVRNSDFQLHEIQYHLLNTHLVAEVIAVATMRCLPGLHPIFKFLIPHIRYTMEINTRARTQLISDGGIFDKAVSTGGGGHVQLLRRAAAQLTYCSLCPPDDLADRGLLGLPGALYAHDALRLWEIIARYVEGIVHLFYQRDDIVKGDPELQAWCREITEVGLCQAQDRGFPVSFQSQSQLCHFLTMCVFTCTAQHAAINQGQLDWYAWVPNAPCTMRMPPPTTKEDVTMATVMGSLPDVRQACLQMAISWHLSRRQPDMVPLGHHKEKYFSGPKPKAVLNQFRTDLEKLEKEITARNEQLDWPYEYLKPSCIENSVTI
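Purified human 12hLO (150 nM final) in 25 mM Hepes, 0.01% Triton X-100, pH 7.0 was preincubated 15 min at room temperature with compound. Then 40 uM arachidonic acid was added, 30 min. Hydroperoxide was read by Fe-XO absorbance ratio 573/405 nm.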
TDP1 cell CPT = growth inhibition of DT40 Tdp1-/-;hTDP1 cells with camptothecin (screen for TDP1 inhibitors) | chicken DT40 Tdp1-/-;hTDP1 cells + 20 nM CPT, ATP luminescence, 48 h | Potency, µM (titrated, usually from 46.2 µM), actives largely listed as inhibitors | 420,000 tested, 12% active | AID 686979; note: nearly all actives have a fitted effect of over 55% in size
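Chicken DT40 Tdp1-/- cells complemented with human TDP1, 400 cells/well, exposed to compounds plus 20 nM camptothecin for at least 48 h at 37 C; viability read as ATP content by CellTiter-Glo luminescence.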
DT40 TDP1 no CPT = qHTS for Inhibitors of human tyrosyl-DNA phosphodiesterase 1 (TDP1): qHTS in cells in absence of CPT | DT40 Tdp1-/- hTDP1 cells, no CPT, ATP luminescence, 48 h | Potency, µM (top dose mostly 46.2 µM), usual class: inhibitors | 420,000 tested, 15% active | AID 686978, 2013; note: nearly all actives have a fitted effect of over 55% in size
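Camptothecin absent (DMSO only). Human TDP1-complemented DT40 knockout cells, 400 cells/well, 37 °C for minimum 48 hr; ATP measured via CellTiter-Glo, 30 min dark incubation, luminescence.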
HT1080-NT tox = kills 2HG-producing HT-1080-NT fibrosarcoma cells; HT-1080-NT fibrosarcoma viability, CellTiter-Glo ATP luminescence, 48 h; Potency, µM (titrated, usually from 46.1 µM), most hits filed as cytotoxic; AID 686970; 360,000 tested, 1.6% active;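 note: NT is the 2HG producing partner of a matched IDH1 knockdown line; nearly all actives have a fitted effect of over 55% in size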
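Compounds were tested in concentration-response format on HT-1080-NT cells for 48 hours at 37 degrees C. Cell viability came from CellTiter-Glo luminescence; curves were classified by r2, response magnitude and activity.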
A number is an active result; 0 = inactive; ? = inconclusive; - = no result shown; [ ] = another dose, or the depositor's remark. Unless noted, calls come from the whole dose curve; as a rule, active = well fitted curve in the direction sought with a large enough effect; inconclusive = small, poorly fitted or top-dose-only effect, or another doubt; inactive = no such curve, though single readings can be large; an effect the other way counts as inactive or inconclusive.

SMILES	HT1080 IDH1KD tx	IL1B secr inh	ALOX12 inh	TDP1 cell CPT	DT40 TDP1 no CPT	HT1080-NT tox
CC(C)C(NC(=O)Cn1cnc(C#N)n1)c1ccccc1 (stereo not drawn)	-	-	0	-	-	-
O=C1/C(=C\c2ccc([N+](=O)[O-])cc2)CCc2ccccc21	0	?	0	0	?	0
O=C(CN1C(=O)COc2ccc(S(=O)(=O)N3CCCCC3)cc21)NCCc1ccc(Cl)cc1	-	-	0	?	18µM	-
O=C(CCn1cncn1)N1CCC(c2[nH]ncc2-c2cccc(F)c2)CC1	-	-	0	-	-	-
CCOc1ccc2nc(N3CCC(C(=O)Nc4ccccc4CC)CC3)sc2c1	-	-	0	?	23.1µM	-
CCCS(=O)(=O)N1CCC2(CC1)CN(c1ccccc1)C2=O	-	-	0	-	-	-
COc1cc(/C=N/NC(=O)c2ccc(-n3cccc3)cc2)ccc1O	0	-69	0	?	?	0
COc1cc(OC)c2c(=O)cc(-c3ccccc3)oc2c1	0	0	?	21µM	?	0
CC(C)(C)c1ccc(C(=O)N2CCC(NC(=O)c3ccccc3)CC2)cc1	0	0	0	15µM	?	0
OCCOCCn1c(C(CO)Nc2nc(-c3cccc(Br)c3)cs2)nc2ccccc21 (stereo not drawn)	0	0	0	?	18µM	0
CCOC(=O)C1(c2ccccc2)SC(C(=O)OCC)(c2ccccc2)S1 (stereo not drawn)	0	-66	?	0	?	0
COc1ccc(C2C(C#N)=C(N)SC(N)=C2C#N)cc1OC	0	0	?	0	0	0
C/C(=N\Nc1ncc(Cl)cc1Cl)c1ccccn1	0.23µM	0	-	18µM	0.026µM	?
Cc1ccc(O)c(/C=N/NC(=O)c2[nH]ncc2Br)c1	0	0	0	0	15µM	0
CSc1ccc(/C=N\Nc2nncn2N)cc1	20.6µM	0	?	?	0	?
Cc1ccc(S(=O)(=O)N2CCCCC2)cc1C(=O)N(C)CC(=O)Nc1ccc(Cl)c(C(F)(F)F)c1	0	-56	0	?	?	0
Cc1ccc(S(=O)(=O)N2CCSCCSCCSCCSCC2)cc1	0	0	0	0	?	0
CCc1ccc2oc(-c3ccc(OC)cc3)cc(=Nc3cccc(C(=O)O)c3)c2c1	0	-66	?	?	?	0
COC(=O)N1C(=O)[C@@](c2ccccc2)(C2CCCC2)N1C(=O)OC	0	-106.1	0	14.6µM	16.4µM	?
Cc1cccc2c(=O)cc(C(=O)N3CCOC34CCN(C)CC4)oc12	-	-	0	-	-	-
CC(C)(C)OC(=O)N1CCCN(C(c2ccnc3ccccc23)c2nnnn2-c2ccc3c(c2)OCCO3)CC1 (stereo not drawn)	?	0	?	?	3.7µM	23µM
Cc1ccc(CNS(=O)(=O)c2ccc(F)c(C(=O)Nc3ccc(C)c(F)c3)c2)cc1	-	-	0	0	0	-
COc1ccc(C(=O)N2CCCC(O)(CN3CCCC3)C2)cc1Cl (stereo not drawn)	-	-	0	-	-	-
CCc1ccccc1Oc1nc(NC(C)C)nc2ccsc12	0	0	0	?	?	0
O=C(Nc1ccc(Cn2ccnc2)cc1)c1cccc(C(F)(F)F)c1	0	-54.3	0	0	0	0
CCOC(=O)c1ccccc1NC(=O)N1CCC(N2CCN(Cc3ccccc3)C(=O)C2=O)CC1	-	-	0	0	0	-
Cc1cccc(-c2cc(Nc3cccc(C(=O)Nc4cccc(F)c4)c3)ncn2)c1	-	-	0	-	-	-
C=CCc1cc(C(=O)N2CCCCC2)ccc1O	0	0	0	?	?	0
COCCNc1nc(Oc2cccc(NC(C)=O)c2)c2sccc2n1	0	0	0	?	0	0
